# Screening results (PubChem)
# LMNA splice mod: qHTS Assay for Modulators of Lamin A Splicing. HeLa LMNA splicing GFP/RFP minigene ratio, 48 h. Potency, µM (doses to about 46.1 µM), for inactives: top-dose ratio change, negative = inhibition, most hits filed as inhibitors. 200,000 tested, 0.01% active. AID 1487, 2009; active means well fitted inhibition curve with a large enough effect in the signal ratio, with a control signal flat, not every such curve was filed as active; inconclusive means small, poorly fitted or top-dose-only effect, or effect the other way, or a change in a side signal; the % refers to the signal ratio; further: on the % scale 0 is the no-effect control and ±100 the full control effect
#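 S3 HeLa stable clones carrying a lamin A-EGFP splicing minigene plus DsRed2 were seeded at 600 cells/well in Opti-MEM with 2% FBS, pin-dosed and incubated 48 h at 37°C. Acumen cytometry (488 nm) gave the GFP/RFP total-intensity ratio.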
# ALDH1A1 block: qHTS Assay for Inhibitors of Aldehyde Dehydrogenase 1 (ALDH1A1); Aldehyde dehydrogenase 1A1 (Homo sapiens), P00352; Purified ALDH1A1, NADH fluorescence, propionaldehyde substrate; Potency, µM (series often up to 75.3 µM), for the others: at the top dose activity, negative = inhibition, hits mostly inhibitors; 220,000 tested, 7.3% active; AID 1030, 2008; active means well fitted inhibition curve with a large enough effect, not every such curve was filed as active; inconclusive means small, poorly fitted or top-dose-only effect, or another doubt; inactive means no such curve, though single readings can be large or run the other way;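 further: plate controls were no enzyme wells and a reference inhibitor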
# Target sequence (P00352 whole entry, looked up): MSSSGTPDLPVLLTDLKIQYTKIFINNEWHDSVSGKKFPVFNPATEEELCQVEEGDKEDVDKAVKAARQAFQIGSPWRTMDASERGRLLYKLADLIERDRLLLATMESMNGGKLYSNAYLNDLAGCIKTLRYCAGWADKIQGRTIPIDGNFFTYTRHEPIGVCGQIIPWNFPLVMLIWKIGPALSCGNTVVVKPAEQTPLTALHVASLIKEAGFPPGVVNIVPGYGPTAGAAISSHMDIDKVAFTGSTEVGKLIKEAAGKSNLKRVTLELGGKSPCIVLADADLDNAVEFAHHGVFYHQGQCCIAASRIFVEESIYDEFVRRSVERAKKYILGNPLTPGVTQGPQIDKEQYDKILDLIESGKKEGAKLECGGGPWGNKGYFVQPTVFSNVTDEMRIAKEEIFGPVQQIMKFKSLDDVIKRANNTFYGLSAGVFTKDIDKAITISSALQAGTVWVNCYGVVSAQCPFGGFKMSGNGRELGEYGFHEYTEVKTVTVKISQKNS
# HttQ103 aggreg: qHTS Multiplex Assay to Identify Dual Action Probes in a Cell Model of Huntington: Aggregate Formation (GFP) | PC12 HttQ103-GFP aggregates, Acumen cytometry, 40 h | Potency, µM (titrated, usually from 46.1 µM), without a hit: top-dose activity change, negative = inhibition, hits mostly inhibitors | 220,000 tested, 1.1% active | AID 1688, 2009; further: on the % scale 0 is the no-effect control and ±100 the full control effect; nearly all actives have a fitted effect of over 60% in size
#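 Inducible Q103 Huntingtin exon 1–GFP PC12 line, 1500 cells/well in phenol red free DMEM with 5% equine and 5% calf serum. Tebufenozide 100 nM induced expression; compounds titrated; aggregates quantified by cytometry.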
# KinaseGlo FLuc: Counterscreen for Luciferase (Kinase-Glo TM) Inhibition; Potency, µM (top dose mostly 38.3 µM), without a hit: at the top dose activity change, negative = inhibition, most hits filed as inhibitors; AID 1379, 2008; Kinase-Glo luciferase, ATP luminescence, 8 min; Luciferin 4-monooxygenase (Photuris pensylvanica), Q27757; 200,000 tested, 0.28% active; further: on the % scale 0 is the no-effect control and ±100 the full control effect; nearly all actives have a fitted effect of over 60% in size
#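 Kinase-Glo luciferase light output from ATP and luciferin was measured with 10 uM ATP, within the enzyme's linear range. Buffer: 50 mM imidazole pH 7.2, 50 mM KCl, 7 mM MgCl2, 0.01% Tween 20, 0.05% BSA; luminescence read after 8 min at ambient temperature.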
# HTT ATP protect: qHTS Multiplex Assay to Identify Dual Action Probes in a Cell Model of Huntington: Cytoprotection (ATP); Potency, µM (top dose mostly 56.4 µM), for inactives: cytoprotection (ATP increase), hits mostly activators; PC12 HTT-Q103 induced, cytoprotection, ATP luminescence, 40 h; AID 1471, 2008; 230,000 tested, 0.14% active; further: % of control where 0% means no effect; nearly all actives have a fitted effect of over 45% in size
#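 Stable PC12 Q103-GFP cells in serum-supplemented, phenol red-free DMEM; induction by tebufenozide at 100 nM final; compound dose series; cell viability quantified luminescently from ATP.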
# HPGD block: qHTS Assay for Inhibitors of HPGD (15-Hydroxyprostaglandin Dehydrogenase); purified HPGD, NADH fluorescence kinetic, PGE2 substrate; Potency, µM, without a hit: top-dose activity change, negative = inhibition, usual class: inhibitors; 150,000 tested, 4.3% active; active means well fitted inhibition curve with a large enough effect, not every such curve was filed as active; inconclusive means small, poorly fitted or top-dose-only effect, or another doubt; inactive means no such curve, though single readings can be large or run the other way; further: on the % scale 0 is the no-effect control and ±100 the full control effect
# Target sequence (P15428 whole entry, looked up): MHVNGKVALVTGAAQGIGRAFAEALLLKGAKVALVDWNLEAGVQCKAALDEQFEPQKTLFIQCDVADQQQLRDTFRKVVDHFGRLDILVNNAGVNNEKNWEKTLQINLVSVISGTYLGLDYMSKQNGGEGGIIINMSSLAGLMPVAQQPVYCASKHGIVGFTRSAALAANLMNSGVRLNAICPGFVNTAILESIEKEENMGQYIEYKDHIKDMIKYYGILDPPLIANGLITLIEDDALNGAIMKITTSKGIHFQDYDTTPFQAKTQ
#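 20 nM HPGD preincubated 15 min at room temperature with compound in 50 mM Tris-HCl pH 8, 0.01% Tween 20. Started with 1 mM NAD+ and 30 uM prostaglandin E2; NADH fluorescence (360/450 nm) read 5 times over 30-s intervals, last minus first.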
# Starred values were filed as active, the others as inactive; ? = inconclusive; nt = not tested or not shown; ! = a repeat was not active; [ ] = another dose, or the depositor's remark. Sampled rows, rich in hits. Any-hit rate of the full collection: about 9%. Unless noted, the call rests on the fitted dose curve; in most records, active means well fitted curve in the direction sought with a large enough effect; inconclusive means small, poorly fitted or top-dose-only effect, or another doubt; inactive means no such curve, though single readings can be large; an effect the other way counts as inactive or inconclusive. Potency means the concentration at half of the fitted maximal effect.
SMILES,LMNA splice mod,ALDH1A1 block,HttQ103 aggreg,KinaseGlo FLuc,HTT ATP protect,HPGD block
COc1cc(O)oc1C=Nc1ccc(C(=O)O)cc1,19.2%[9.22 µM],-5.0%,29.8%,12.6µM*,-11.7%,nt
CCCCC1CCC(C(=O)N2CCOCC2)CC1 (stereo not given),3.4%,8.7%,13.1%,-3.4%,nt,15.8µM*
Cc1ccccc1C(=O)NC(=S)Nc1ccc(S(=O)(=O)N2CCN(C)CC2)cc1,-5.4%,10µM*,-13.4%,-4.0%,-17.0%,?
O=C(Nc1ccccc1N1CCOCC1)c1ccc(N2CCOCC2)c([N+](=O)[O-])c1,nt,?,20.0%,2.2%,nt,nt
CC(=O)Nc1c(O)nc(SCC(=O)Nc2sc3c(c2C#N)CCCCCC3)[nH]c1=O,14.2%,?,10.8%,0.7%,7.8%,?
Cn1c(=O)n(Cc2ccc(Br)cc2)c2ccccc21,nt,-3.2%,8.0%[9.22 µM],-0.2%,-17.0%[10 µM],nt
O=C(c1cccc(Cl)c1)N1CCN(C(=O)c2ccccc2F)CC1,-21.6%,?,-13.2%,2.7%,5.2%,-14.1%
Cc1ccccc1CN1CCNC(=O)C1CC(=O)O (stereo not given),-6.7%,?,14.5%,0.2%,-8.3%,-1.0%
COc1ccc(Nc2nnc(SCC(=O)Nc3ccc4[nH]c(=O)[nH]c4c3)s2)cc1,nt,15.8µM*,1.4%[9.22 µM],nt,-23.7%[10 µM],nt
O=C(O)CCN1C(=O)/C(=C\c2ccncc2)SC1=S,nt,-13.5%,?,-1.2%,nt,nt
CCC(C)NCCOc1ccc(Br)cc1 (stereo not given),9.9%,3.4%,3.6%,-0.7%,-4.9%,3.5%
O=C(CC1CCCC1)Nc1ccc2c(c1)CCC2,-3.1%,3.7%,-3.8%,-6.0%,-23.6%,14.1µM*
Cc1cccc(C(=O)NC(=S)NNC(=O)COc2ccc(Cl)cc2)c1,?,9.46µM*,-14.2%,3.0%,-68.6%,nt
O=C(Cc1ccc(Cl)cc1)OCc1nnc(-c2ccccc2)o1,28.6%[46 µM],3.6%,0.4%,2.7%,-24.1%,nt
COc1ccc(N=C(N)SCc2ccccn2)cc1,-5.5%,?,-28.7%,-3.0%,nt,-6.5%
CC(=O)Nc1ccc(NC(=O)COC(=O)c2c(C)nn(-c3ccccc3)c2C)cc1,?,22.4µM*,8.6%,5.4%,nt,-6.4%
Cc1ccc(C(=O)OCC(=O)c2c[nH]c3ccccc23)cc1,-8.2%,8.6%,8.3%,-1.1%,11.6%[0.074 µM],-5.9%
CCCCSc1ccc2nc(-c3ccc(C#N)cc3)cn2c1,12.3%,?,-2.5%,5.7%,-36.9%,-8.5%
O=[N+]([O-])c1ccc(N2CCNCC2)c(S(=O)(=O)N2CCOCC2)c1,-8.7%,3.0%,-0.3%,-0.4%,17.1%[10 µM],-2.3%
COc1ccccc1CN=Cc1[nH]c2ccc(Br)c(Cl)c2c1O,-10.3%,0.794µM*,?,-6.9%,-16.7%,12.6µM*
Cc1cccc(CN2CCN(CC(=O)NCCCN3CCCC3=O)C2=O)c1,-10.8%,5.7%,-5.0%,2.8%,3.5%,0.0%
Cc1ccc(S(=O)(=O)N2CCCCC2)cc1NC(=O)COC(=O)Cc1c(F)cccc1Cl,0.9%,-14.0%,13.2%,3.4%,29.4%[10 µM],-8.1%
Cn1c(=O)c2c3c(sc2n2c(SCC(=O)c4ccccc4)nnc12)COC(C)(C)C3,-5.5%,?,30.2%,nt,-6.3%,nt
CN=c1scc(-c2ccccc2F)n1/N=C/c1ccc(O)c(O)c1O,-2.3%[9.22 µM],5.62µM*,2.8%,11.2µM*,-46.2%[10 µM],nt
O=C(Cc1ccc(Cl)cc1Cl)OCC(=O)N1CCN(C(=O)c2ccco2)CC1,-19.6%[9.22 µM],14.1µM*,12.7%,-2.5%,-17.6%,nt
SMILES,LMNA splice mod,ALDH1A1 block,HttQ103 aggreg,KinaseGlo FLuc,HTT ATP protect,HPGD block
O=C(NCc1cccnc1)c1cc(S(=O)(=O)N2CCCCC2)ccc1Cl,-8.9%,20µM*,-17.0%,-0.6%,-11.4%,-6.6%
O=c1[nH]c(C(F)(F)F)nc2c1nnn2Cc1ccccc1F,20.8%,11.5%,-10.9%,18.5%,-4.9%,17.8µM*
CCOCCCNC(=O)c1cn(CC(C)C)c(=O)c2cc(OC)c(OC)cc12,-14.2%,20µM*,9.9%,-0.1%,8.9%[10 µM],-17.0%
COc1cc(O)oc1C=Nc1ccc(Cl)cc1,-6.0%,?,9.0%,-9.5%,-2.3%,-13.3%
Cc1cc(N)ccc1N1CCCC1,10.9%,25.1µM*,-16.0%,-8.9%,-16.6%,-5.4%
CCOC(=O)CSc1nc(C)cc(C)n1,4.7%,4.6%,6.7%,-3.4%,0.7%[10 µM],-8.9%
COc1ccccc1OCC(=O)Nc1nnc(-c2ccco2)s1,-4.5%,7.08µM*,4.8%,-1.3%,-4.0%,-22.2%
CN(C)c1ccc(O)c2c1C[C@@H]1C[C@H]3C(N(C)C)C(=O)C(C(N)=O)=C(O)[C@@]3(O)C(=O)C1=C2O (stereo not given in full),nt,-1.1%,nt,-10.3%,nt,28.2µM*
CNc1ccc(Br)cc(C(=O)/C=C/c2ccc(OC)cc2)c1=O,1.6%,28.2µM*,?,-7.2%,nt,-25.2%
CCCCn1c(SCC2CCCO2)nc2cc(S(N)(=O)=O)ccc21 (stereo not given),24.6%,-4.0%,-1.9%,-2.9%,-0.3%,-1.1%
CC(=O)OC1CCC2(C)C(COc3ccc4ccc(=O)oc4c3)C(C)(O)CCC2C1(C)C (stereo not given),?,?,-11.3%,-0.7%,-27.2%,?
Cc1c2ccccc2c(CSC(=N)N)c2ccccc12,nt,14.1µM*!,nt,-7.4%[7.66 µM],-55.3%[10 µM],?
Cc1cccc2cc(CNC3CCCC3)c(Cl)nc12,22.3%[46 µM],1.9%,3.0%[9.22 µM],-6.1%,-3.4%[10 µM],nt
Cc1cn(C2CC3OCC3O2)c(=O)[nH]c1=O (stereo not given),-1.8%,12.8%,12.3%,1.8%,19.5%,2.9%
COc1cc2c(Nc3ccc(Br)cc3F)ncnc2cc1OCC1CCN(C)CC1,nt,nt,12.6µM*,nt,-93.5%,nt
CNC(=S)NNc1ccccc1[N+](=O)[O-],nt,14.1µM*,-9.4%,-3.4%,-42.1%,nt
